Holding throughout (conditions): concentration: 1 μM,replicates: in singlicate; n = 1
Test [1] relates to NEK11.
Test [2] has as its system NEK1.
Test [3] concerns NEK2.
In test [4] the test system is NEK3.
Test [5] concerns NEK4.
Test [6] relates to NEK5.
Test [7] concerns NEK6.
Test [8] concerns NEK7.
The subject of test [9] is NEK9.
For test [10], the system named is T1, NIK.
T1 construct: gene MAP3K14

Structures are written as SMILES.
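Note: KINOMEscan kinase panel screen.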

With `Cc1cccc(-c2nc(Nc3ccncc3)c3sccc3n2)n1` [GW869641], the “%Inh” value in test [1] was found to be 31%; in test [2] it was 0%; in test [3] it was 5%; in test [4], 10%; in [5], 14%; in [6] it was 4%. Moreover, the “%Inh” value in [7] amounted to 16%; in test [8], 3%; in test [9] it was 14%; in test [10] it was 0%.
For the compound `C[C@@H](Oc1cc(-n2cnc3cc(-c4ccncc4)ccc32)sc1C(N)=O)c1ccccc1Cl` [GSK479719], the “%Inh” value in [1] is listed as 0%; in test [2], 66%; in [3], 96.5%; in [4], 5%; in test [5], 21%; in test [6] it was 82%. For the same compound, the “%Inh” value in [7] worked out at 0%; in test [8] it was 12%; in test [9], 62%; in test [10], 0%.
For `Cn1ccc2ncnc(Oc3ccc(NC(=O)Nc4cnn(C(C)(C)C)c4)c(Cl)c3)c21`, the “%Inh” value in test [1] is 0%; in test [2], 0%; in test [3] it was 0%; in [4] it was 12%; in [5] it was 0%; in test [6], 6%. Further, the “%Inh” value came to 2% in test [7], 0% in test [8], 0% in test [9] and 0% in test [10].
As to `COc1ccc(Nc2nccc(N3CCC(NC(=O)c4cccc(C#N)c4)C3)n2)cc1` (centres unmarked) [GSK1379730], the “%Inh” value is on record as 0% in test [1]; 0% in [2]; 0% in [3]; 0% in test [4]; 3% in test [5]; 12% in test [6]. Also, the “%Inh” value amounted to 30% in [7], 0% in test [8], 0% in [9] and 0% in [10].
`COc1cccc(CNC(=O)NC2CCN(c3ccnc(Nc4cc(OC)c(OC)c(OC)c4)n3)C2)c1` (centres unmarked) [GSK1379765]: the “%Inh” value in test [1] came to 15%; in test [2], 0%; in test [3], 0%; in [4], 45%; in [5], 31%; in test [6], 95.9%. Further, the “%Inh” value worked out at 0% in test [7], 15% in test [8], 31% in test [9] and 30% in test [10].
Turning to `O=c1[nH]cc(-c2ccc(O)cc2)c2sc(-c3ccncc3)cc12` [GSK1033723], the “%Inh” value in [1] is 23%; in [2] it was 0%; in test [3], 0%; in test [4], 0%; in test [5], 0%; in test [6], 17%. In addition, the “%Inh” value in [7] was determined as 0%; in test [8], 0%; in test [9] it was 18%; in test [10] it was 0%.
`COc1cc(Nc2nccc(N3CCC(NC(=O)c4cccc(C#N)c4)C3)n2)cc(OC)c1OC` (centres unmarked) [GSK1379751]: the “%Inh” value in [1] is reported as 0%; in test [2], 33%; in test [3] it was 13%; in test [4] it was 34%; in [5], 2%; in test [6], 97.1%. For the same compound, the “%Inh” value is reported as 33% in test [7], 11% in test [8], 0% in test [9] and 27% in test [10].
With `CN1CCN(CCCNc2nccc(-c3c(-c4ccc(F)cc4)nn4cc(C(N)=O)ccc34)n2)CC1` [GW622475], the “%Inh” value came out at 0% in test [1]; 0% in [2]; 8% in [3]; 6% in [4]; 10% in [5]; 15% in test [6]. The “%Inh” value is 0% in test [7], 25% in [8], 41% in test [9] and 5% in [10].
Take `CC(C)c1nc(-c2cccc(NS(=O)(=O)c3ccccc3)c2)c(-c2ccnc(Nc3ccc4c(c3)CN(C)CC4)n2)s1` [GSK1649598]: the “%Inh” value is 97.7% in test [1]; 14% in test [2]; 34% in test [3]; 27% in test [4]; 18% in test [5]; 0% in test [6]. The “%Inh” value in [7] turned out to be 0%; in [8] it was 0%; in [9] it was 51%; in test [10], 3%.
As to `Cl.Nc1n[nH]c2cc(-c3ccccn3)ccc12` [GSK2189892], the “%Inh” value was 0% in test [1]; 0% in [2]; 0% in test [3]; 1% in test [4]; 0% in [5]; 0% in [6]. In addition, the “%Inh” value in test [7] is 0%; in [8] it was 0%; in [9], 3%; in [10], 0%.
In the case of `Cc1cccc2c(-c3ccncc3)c(-c3ccc(F)cc3)nn12.Cl` [GW461487], the “%Inh” value in test [1] was found to be 4%; in test [2] it was 0%; in [3], 0%; in [4], 0%; in test [5], 0%; in test [6] it was 16%. Further, the “%Inh” value came to 0% in test [7], 0% in test [8], 15% in test [9] and 10% in [10].
Regarding `CN(c1ccc2c(c1)nc(NCc1ccc(F)cc1)n2C)c1ccnc(Nc2ccc(CS(C)(=O)=O)cc2)n1.Cl` [GW813244], the “%Inh” value in test [1] was 0%; in [2], 0%; in [3] it was 0%; in test [4], 36%; in test [5], 0%; in [6] it was 0%. The “%Inh” value in [7] is 0%; in test [8], 0%; in test [9], 21%; in test [10], 0%.
On to `COc1cc2nccc(Nc3ccc(Oc4ccccc4)cc3)c2cc1OC.Cl` [GI261656], for which the “%Inh” value in test [1], in [2], in test [3], in [4], in [5] and in test [6] was 0% throughout. Further, the “%Inh” value in test [7] is listed as 0%; in [8] it was 0%; in test [9] it was 2%; in [10], 0%.
For `C[C@@H]1CCN(C(=O)N2CCCC2)C[C@@H]1N(C)c1ncnc2[nH]ccc12`, the “%Inh” value is 0% in test [1]; 4% in [2]; 0% in test [3]; 39% in test [4]; 5% in test [5]; 0% in test [6]. The “%Inh” value in test [7] is on record as 8%; in [8], 0%; in test [9] it was 0%; in test [10], 0%.
As to `Cn1ccc2ncnc(Oc3ccc(NC(=O)Nc4ccnc(C(F)(F)F)c4)c(Cl)c3)c21`, the “%Inh” value turned out to be 0% in test [1]; 0% in test [2]; 0% in test [3]; 11% in test [4]; 0% in test [5]; 0% in test [6]. The “%Inh” value in test [7] is on record as 0%; in test [8], 0%; in test [9], 5%; in test [10] it was 0%.
Take `COc1cc2c(Nc3ccc(NC(=O)c4ccccc4)cc3)ncnc2cc1OCCCN1CCOCC1` [GSK301329]: the “%Inh” value stood at 0% in test [1]; 0% in test [2]; 0% in [3]; 0% in test [4]; 22% in [5]; 0% in test [6]. Moreover, the “%Inh” value is given as 0% in [7], 0% in [8], 13% in [9] and 9% in test [10].
For `Cc1ccc(C(=O)Nc2ccc(Oc3ccc4nc(NC(=O)C5CC5)cn4c3)c(F)c2)c(=O)n1-c1ccccc1`, the “%Inh” value in [1] is 0%; in test [2] it was 0%; in test [3] it was 5%; in test [4], 0%; in [5], 0%; in [6], 0%. Also, the “%Inh” value in [7], in test [8], in test [9] and in test [10] was 0% each time.

The record behind these values is publication PMC5540273 (PLoS ONE, 2017).
